The campaign covered roughly 40,000 compounds. About 1,400 (3.5%) were called active.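 How the source made its calls: active means any of four per-well response measures lying three or more SD from its plate-wide compound average, in either direction; inactive means the rest, inconclusive results apart.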 This excerpt belongs to a sample that is enriched for actives.

Sequence of Voltage-dependent calcium channel gamma-2 subunit (Mus musculus) + Glutamate receptor 2 (Rattus norvegicus) (O88602 whole entry, looked up): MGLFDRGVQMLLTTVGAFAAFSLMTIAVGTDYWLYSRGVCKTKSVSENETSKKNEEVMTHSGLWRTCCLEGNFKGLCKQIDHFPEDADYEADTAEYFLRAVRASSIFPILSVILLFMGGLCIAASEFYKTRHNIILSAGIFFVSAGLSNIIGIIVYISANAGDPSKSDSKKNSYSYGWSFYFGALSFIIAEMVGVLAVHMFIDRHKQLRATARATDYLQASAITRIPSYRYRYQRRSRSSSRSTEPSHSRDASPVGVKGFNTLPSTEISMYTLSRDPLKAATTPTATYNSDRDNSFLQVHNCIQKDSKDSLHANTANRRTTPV
Sequence of Voltage-dependent calcium channel gamma-2 subunit (Mus musculus) + Glutamate receptor 2 (Rattus norvegicus) (P19491 whole entry, looked up): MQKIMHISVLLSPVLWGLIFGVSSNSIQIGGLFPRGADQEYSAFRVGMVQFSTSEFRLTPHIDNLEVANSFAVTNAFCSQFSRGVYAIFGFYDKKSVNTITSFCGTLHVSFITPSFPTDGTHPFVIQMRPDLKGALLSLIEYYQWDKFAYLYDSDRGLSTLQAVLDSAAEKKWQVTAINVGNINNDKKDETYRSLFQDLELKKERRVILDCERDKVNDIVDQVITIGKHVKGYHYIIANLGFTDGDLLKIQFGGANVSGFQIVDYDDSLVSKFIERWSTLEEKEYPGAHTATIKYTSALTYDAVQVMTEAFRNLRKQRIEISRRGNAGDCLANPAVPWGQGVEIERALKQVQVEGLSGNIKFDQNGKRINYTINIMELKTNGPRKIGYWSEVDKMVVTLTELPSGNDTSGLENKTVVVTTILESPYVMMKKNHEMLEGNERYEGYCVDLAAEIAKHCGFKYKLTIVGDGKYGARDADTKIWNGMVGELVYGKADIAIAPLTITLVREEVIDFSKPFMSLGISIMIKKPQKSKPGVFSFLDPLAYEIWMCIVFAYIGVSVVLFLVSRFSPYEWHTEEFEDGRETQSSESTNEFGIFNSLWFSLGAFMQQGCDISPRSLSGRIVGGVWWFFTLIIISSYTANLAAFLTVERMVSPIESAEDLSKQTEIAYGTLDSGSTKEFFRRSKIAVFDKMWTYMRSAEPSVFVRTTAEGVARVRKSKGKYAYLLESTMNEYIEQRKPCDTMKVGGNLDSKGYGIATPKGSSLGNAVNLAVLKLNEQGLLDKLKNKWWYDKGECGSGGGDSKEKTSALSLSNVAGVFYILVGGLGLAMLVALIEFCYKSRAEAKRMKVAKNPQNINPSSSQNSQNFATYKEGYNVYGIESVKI

The experiment addresses Voltage-dependent calcium channel gamma-2 subunit (Mus musculus) + Glutamate receptor 2 (Rattus norvegicus) (UniProt O88602+P19491). The experiment in a line: modulators of GluA2-stargazin AMPA receptor complexes, primary screen, cell-based, membrane potential dye (AID 1259245). Particulars: HEK293 GluA2+stargazin, membrane potential dye (FDSS), glutamate EC50, at 30 µM, hits were called plate by plate, in both directions; compound max-min signal: compound-alone response (agonism); glutamate slope, % of max: measured here: glutamate response slope, % max.
With `COc1ccc(Cl)cc1NC(=O)NCC#CCN1CCc2ccccc2C1`, the compound max-min signal came to 0.108; the glutamate response, % of max is 30.6% (inactive); the glutamate slope, % of max turned out to be 53.9%.

For `CCCCCOc1cccc(C(=O)Nc2ccc(S(=O)(=O)Nc3nnc(CC)s3)cc2)c1`, the compound max-min signal was determined as 0.112; the glutamate response, % of max is 38.7% (inactive); the glutamate slope, % of max came to 62.1%.

`O=C(CSCc1ccccc1)Nc1ccccc1F`: the compound max-min signal worked out at 0.0999; the glutamate response, % of max was 23.2% (inactive); the glutamate slope, % of max was determined as 36.5%.

Regarding `Cc1cccc(C(=O)Nc2cccc(N3CCCC3=O)c2)c1`, the compound max-min signal was 0.114; the glutamate response, % of max is 45.7% (inactive); the glutamate slope, % of max was found to be 67.6%.

As to `O=C(NC1CCCCCC1)c1ccc(S(=O)(=O)c2ccccc2)nc1`, the compound max-min signal came out at 0.0387; the glutamate response, % of max was 28.2% (inactive); the glutamate slope, % of max was found to be 47.7%.

Turning to `COc1ccc2cc(CNc3ccccc3)c(=O)n(CC(=O)Nc3ccccc3OC)c2c1`, the compound max-min signal turned out to be 0.0876; the glutamate response, % of max is -1.71% (active); the glutamate slope, % of max was found to be 4.4%.

Consider `COc1ccc(-n2nc3c(c2NC(=O)C(=O)NC2CCCC2)CS(=O)(=O)C3)cc1`, for which the compound max-min signal was 0.0561; the glutamate response, % of max is 41.9% (inactive); the glutamate slope, % of max was 51.3%.

With `COc1ccc(OC)c2sc(N(CCN3CCOCC3)C(=O)c3cccc(F)c3)nc12`, the compound max-min signal stood at 0.177; the glutamate response, % of max is 47.1% (inactive); the glutamate slope, % of max stood at 60.4%.

`O=C(NCc1ccccc1)N1CCN(c2ccc(-c3ccncc3)nn2)CC1`: the compound max-min signal is 0.115; the glutamate response, % of max was 17.8% (inactive); the glutamate slope, % of max turned out to be 40.4%.

For `Cc1ccc(C(=O)Nc2ccc(SCC(=O)NCc3ccc4c(c3)OCO4)nn2)cc1`, the compound max-min signal worked out at 0.0549; the glutamate response, % of max is 27.8% (inactive); the glutamate slope, % of max is 49.8%.

Take `CCc1ccccc1NC(=O)NCCOc1ccc2nnc(-c3cccc(F)c3)n2n1`: the compound max-min signal turned out to be 0.131; the glutamate response, % of max was 41.1% (active); the glutamate slope, % of max was 52.3%.

Take `COC(=O)c1ccc(CSc2cc(N3CCN(c4ccccc4F)CC3)ncn2)o1`: the compound max-min signal is 0.0593; the glutamate response, % of max was 58.6% (active); the glutamate slope, % of max was determined as 59.5%.

As for `CS(=O)(=O)N1CCCCC1C(=O)Nc1nc(-c2ccccn2)cs1` (stereo not drawn), the compound max-min signal was 0.116; the glutamate response, % of max is 43% (inactive); the glutamate slope, % of max came to 58.9%.

On to `COCCNC(=O)C(=O)Nc1cc(N2CCCS2(=O)=O)ccc1OC`, for which the compound max-min signal was 0.105; the glutamate response, % of max is 22.8% (inactive); the glutamate slope, % of max is 46.1%.

As for `COC(=O)c1ccc(NC(=O)Cn2c(=O)n(C(C)C)c(=O)c3nscc32)cc1`, the compound max-min signal turned out to be 0.116; the glutamate response, % of max is 34.2% (inactive); the glutamate slope, % of max came out at 56.9%.

Take `Cc1nc2ccccn2c1C(=O)NCC(O)(c1ccccc1)C(F)(F)F` (stereo not drawn): the compound max-min signal came to 0.141; the glutamate response, % of max is 14.1% (inactive); the glutamate slope, % of max is 49.7%.

In the case of `O=C(NC1CCc2ccccc21)c1nnn(-c2ccc(F)cc2)c1-c1ccncc1` (stereo not drawn), the compound max-min signal amounted to 0.0259; the glutamate response, % of max was 18.1% (inactive); the glutamate slope, % of max worked out at 25.4%.

For the compound `O=C(NNC(=O)c1ccc(=O)n(Cc2ccccc2)c1)c1ccc(F)c(F)c1`, the compound max-min signal was 0.0736; the glutamate response, % of max was 29.9% (inactive); the glutamate slope, % of max was 51.5%.

For `CCc1ccc(NC(=O)Cn2c(=O)c3c(N4CCN(C(C)=O)CC4)ccnc3n(C)c2=O)cc1`, the compound max-min signal turned out to be 0.159; the glutamate response, % of max was 32.2% (active); the glutamate slope, % of max stood at 55.8%.

Regarding `COC(=O)c1c(NC(=O)CC2NCCNC2=O)sc(C)c1C` (stereo not drawn), the compound max-min signal stood at 0.0942; the glutamate response, % of max is 53% (active); the glutamate slope, % of max is 55.8%.

On to `CCOc1ccc(CC(=O)Nc2nn(C)c3c2C(C)CC(=O)N3)cc1` (stereo not drawn), for which the compound max-min signal was determined as 0.129; the glutamate response, % of max is 42.6% (inactive); the glutamate slope, % of max is 64.1%.

Regarding `COc1ccc(NC(C)=O)cc1NC(=O)CCCn1nc(-c2ccccc2)ccc1=O`, the compound max-min signal came to 0.08; the glutamate response, % of max is 33.8% (inactive); the glutamate slope, % of max is 52.7%.

For `COc1cc2nc(NC(=O)c3cc(C)no3)sc2cc1OC`, the compound max-min signal was 0.204; the glutamate response, % of max was 26.9% (inactive); the glutamate slope, % of max came out at 48.6%.

Regarding `CC(C)c1cc(=O)n(CC(=O)Nc2ccc(S(=O)(=O)Nc3nccs3)cc2)cn1`, the compound max-min signal was 0.0931; the glutamate response, % of max was 41.9% (inactive); the glutamate slope, % of max amounted to 61.5%.

Turning to `O=C(NCCN1CCOC(c2ccccc2)C1)c1c(F)cccc1F` (stereo not drawn), the compound max-min signal was determined as 0.0396; the glutamate response, % of max was 14.5% (inactive); the glutamate slope, % of max is 32.8%.

For the compound `O=C(Nc1ccc(N2CCCS2(=O)=O)cc1)c1ccc([N+](=O)[O-])cc1`, the compound max-min signal amounted to 0.0338; the glutamate response, % of max is 28.1% (inactive); the glutamate slope, % of max is 51.8%.

Turning to `Cn1c(=O)c2c(ncn2CCc2ccccc2)n(C)c1=O`, the compound max-min signal came to 0.12; the glutamate response, % of max is 41.9% (inactive); the glutamate slope, % of max came to 67.6%.

Take `CCC(C(=O)Nc1cc(C)nn1-c1nc2c(cnn2-c2ccccc2)c(=O)[nH]1)c1ccccc1` (stereo not drawn): the compound max-min signal was 0.102; the glutamate response, % of max was 34.9% (inactive); the glutamate slope, % of max amounted to 55.6%.

`COc1cc(NS(=O)(=O)c2ccc(NC(=O)c3ccc(S(=O)(=O)N4CCOCC4)cc3)cc2)ncn1`: the compound max-min signal was determined as 0.0995; the glutamate response, % of max is 43.4% (inactive); the glutamate slope, % of max was found to be 72.4%.

For the compound `O=C(Nc1sc2ccccc2c(=O)c1-c1ccc2c(c1)OCO2)c1ccco1`, the compound max-min signal stood at 0.14; the glutamate response, % of max is 24.9% (inactive); the glutamate slope, % of max came to 55.4%.

For the compound `Cc1cc(NC(=O)c2ccc3c(c2)OCO3)n(-c2nc3c(cnn3-c3cccc(Cl)c3)c(=O)[nH]2)n1`, the compound max-min signal is 0.15; the glutamate response, % of max is 27.3% (active); the glutamate slope, % of max is 36%.

As for `COc1ccc(S(=O)(=O)Nc2ccc3c(c2)CCCN3S(C)(=O)=O)cc1C`, the compound max-min signal is 0.0764; the glutamate response, % of max was 41% (inactive); the glutamate slope, % of max was 56.8%.

With `O=C(/C=C/c1cccs1)NCC1CCN(C(=O)COc2ccccc2)CC1`, the compound max-min signal worked out at 0.0649; the glutamate response, % of max is 42% (inactive); the glutamate slope, % of max is 61.3%.

On to `CC(Oc1ccccc1)C(=O)N1CCN(c2ncnc3c2nnn3-c2ccc(Cl)cc2)CC1` (stereo not drawn), for which the compound max-min signal turned out to be 0.0923; the glutamate response, % of max was 46% (inactive); the glutamate slope, % of max was found to be 58.4%.

Consider `COc1ccc2nc(N(CCN3CCOCC3)C(=O)c3ccc([N+](=O)[O-])o3)sc2c1`, for which the compound max-min signal came out at 0.173; the glutamate response, % of max was 42.6% (active); the glutamate slope, % of max came out at 68.7%.

`CCOc1ccc2nc(NC(=O)c3ccc(S(=O)(=O)N(C)C)o3)sc2c1`: the compound max-min signal came out at 0.115; the glutamate response, % of max is 31.5% (inactive); the glutamate slope, % of max is 54.4%.

The values are drawn from PubChem BioAssay AID1259245 (Vanderbilt High Throughput Screening Facility, 2017).
